Unmarked numbers belong to inactive results. Results filed as inconclusive are left out. Calls of active or inactive are those of the source. Unless noted, calls follow the shape of the full dose curve.

Assay [1] in a line: Nuclear factor erythroid 2-related factor 2/antioxidant responsive element (Nrf2/ARE) small molecule agonists: qHTS cell viability counter screen in human keratinocytes (AID 1919968; active = well fitted curve in the direction sought with a large enough effect in the repeat runs; an effect the other way counts as inactive or inconclusive; also: nearly all actives have a fitted effect of over 55% in size). In outline:
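Parallel cytotoxicity read: KeratinoSens HaCaT cells, compound treatment 23 h, viability by CellTiter-Fluor fluorescence 1 h post-reagent.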
(qHTS replaces the single test concentration by a dilution series.)

The nature of assay [2]: Nuclear factor erythroid 2-related factor 2/antioxidant responsive element (Nrf2/ARE) small molecule agonists: luciferase reporter gene qHTS assay in human keratinocytes (AID 1919969). Also: nearly all actives have a fitted effect of over 35% in size.
For assay [3], the target named is Gonadotropin-releasing hormone receptor (Homo sapiens) (UniProt P30968). As to the kind of experiment: Human gonadotropin-releasing hormone receptor (GnRHR) small molecule agonists, calcium flux assay in GnRHR-HEK293 cells (AID 1920063). Also: nearly all actives have a fitted effect of over 35% in size. An outline of the steps:
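Calcium flux, agonist mode, human GnRHR stably integrated in HEK293; dye 1 h at 37 C before compound; Ex/Em=480/540 kinetic read, 3 min; 15 concentrations, triplicate.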
Background: A change in cytosolic calcium serves as a functional read-out for many receptors and channels.

Assay [4] addresses KiSS-1 receptor (Homo sapiens) (UniProt Q969F8). Put plainly: Human kisspeptin (KISS1R) small molecule agonists, calcium flux assay in KISS1R-HEK293 cells (AID 1920064; active = well fitted curve in the direction sought with a large enough effect in the repeat runs; an effect the other way counts as inactive or inconclusive). In outline: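 Triplicate 15-concentration series were applied to dye-loaded human KISS1R HEK293 cells, and agonist-evoked calcium fluorescence was captured for 3 min.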
Assay [5] is described as follows: G protein-coupled receptor (GPCR) small molecule agonists, calcium flux assay: HEK293 wild type cell line counter screen (AID 1920065). In outline:
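Non-specific calcium responders were flagged by adding DMSO-dissolved compounds to dye-loaded cells and reading 480/540 nm fluorescence each second for 3 min; ATP served as positive control.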

Assay [6] is described as follows: p53 small molecule agonists, cell-based qHTS assay with human liver microsomes (AID 1963577). In outline: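 p53RE-bla cells, 4,000/well, compound added after 5 h, with human liver microsomes 0.5 mg/mL and NADPH 0.5 mg/mL final; 16 h at 37 C, then LiveBLAzer 2 h RT, fluorescence.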
Assay [7] in a line: p53 small molecule agonists, cell-based qHTS assay with rat liver microsomes (AID 1963578). An outline of the steps:
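p53RE-bla cells, 4,000/well, pre-incubated 5 h, then given compounds plus rat liver microsomes (0.5 mg/mL final) and NADPH (0.5 mg/mL final). Incubation 16 h at 37 C; beta-lactamase reporter read by LiveBLAzer fluorescence after 2 h at room temperature.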

Assay [8] in a line: p53 small molecule agonists, cell-based qHTS assay with human liver microsomes: qHTS cell viability counter screen (AID 1963579). Also: nearly all actives have a fitted effect of over 45% in size. In outline: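 p53RE-bla cells, 4,000/well, dosed 5 hours after plating, with human liver microsomes (0.5 mg/mL final) plus NADPH (0.5 mg/mL final), 16 hours at 37 C. Viability read as CellTiter-Glo luminescence after 30 min at room temperature.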
Assay [9] in a line: p53 small molecule agonists, cell-based qHTS assay with rat liver microsomes: qHTS cell viability counter screen (AID 1963580). Also: nearly all actives have a fitted effect of over 45% in size. An outline of the steps: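 Cytotoxicity counter screen: intracellular ATP read by CellTiter-Glo luminescence in the p53 reporter wells. HCT-116 p53RE-bla cells were treated for 16 h at 37 C alongside rat liver microsomes and NADPH, each 0.5 mg/mL final.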

The nature of assay [10]: p53 small molecule agonists, cell-based qHTS assay: qHTS cell viability counter screen (AID 1963581). Also: nearly all actives have a fitted effect of over 45% in size. An outline of the steps:
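Multiplexed with the reporter read, a CellTiter-Glo step (30 min, room temperature) gauges ATP-based viability of HCT-116 p53RE-bla cells after 16 h compound incubation at 37 C.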

Assay [11] can be described thus: p53 small molecule agonists, cell-based qHTS assay (AID 1963582; active = well fitted activation curve with a large enough effect in the signal ratio in the repeat runs, not every such curve was filed as active; the % refers to the signal ratio). In outline: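 Beta-lactamase reporter cells (p53RE-bla) treated with compounds for 16 h at 37 C; FRET substrate, 2 h, room temperature; fluorescence intensity.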
Assay [12] has as its target 5-hydroxytryptamine receptor 2A (Homo sapiens) (UniProt P28223). As to the kind of experiment: 5-hydroxytryptamine receptor 2A (HTR2A) small molecule antagonists, cell-based qHTS assay (AID 1963586). Also: nearly all actives have a fitted effect of over 45% in size. In outline:
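CHO cells stably expressing human HTR2A were plated for 18 h at 37 C, then loaded with calcium dye for 1 h. Compounds were preincubated 5 min at room temperature before DOI (4 nM solution) was added. Kinetic fluorescence was read for 3 min.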

The target is the same in assay [13]. Put plainly: 5-hydroxytryptamine receptor 2A (HTR2A) small molecule agonists, cell-based qHTS assay (AID 1963587). Also: nearly all actives have a fitted effect of over 30% in size. In outline:
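Kinetic calcium-flux fluorescence (2 min, 1 sec intervals) after compound addition in agonist mode. HTR2A-CHO cells were cultured 18 h, then dye-loaded 1 h at 37 C.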

In assay [14] the target is Muscarinic acetylcholine receptor M1 (Homo sapiens) (UniProt P11229). As to the kind of experiment: Cholinergic receptor muscarinic 1 (CHRM1) small molecule antagonists, cell-based qHTS assay (AID 1963588). Also: nearly all actives have a fitted effect of over 40% in size. An outline of the steps: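 Compounds were tested at 15 concentrations in three independent runs. Dye-loaded CHRM1-CHO cells were exposed 5 min at room temperature before stimulation by acetylcholine added at 50nM. Intracellular calcium was read kinetically on FDSS for 3 min.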
Sequence of Muscarinic acetylcholine receptor M1 (Homo sapiens) (P11229 whole entry, looked up): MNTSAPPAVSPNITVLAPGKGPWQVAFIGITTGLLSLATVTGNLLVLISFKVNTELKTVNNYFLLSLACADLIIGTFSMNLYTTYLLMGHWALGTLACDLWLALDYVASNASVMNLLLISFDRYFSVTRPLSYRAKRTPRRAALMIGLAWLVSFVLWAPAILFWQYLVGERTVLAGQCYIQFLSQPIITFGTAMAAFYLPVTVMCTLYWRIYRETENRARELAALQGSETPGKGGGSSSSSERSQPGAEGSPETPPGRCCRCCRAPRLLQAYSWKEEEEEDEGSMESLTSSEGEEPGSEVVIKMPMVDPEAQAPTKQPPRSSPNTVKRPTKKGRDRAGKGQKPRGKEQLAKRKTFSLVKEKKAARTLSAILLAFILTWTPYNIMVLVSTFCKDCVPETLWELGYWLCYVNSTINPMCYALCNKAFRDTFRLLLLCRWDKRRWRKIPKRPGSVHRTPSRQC

Assay [15] has the same target. Put plainly: Cholinergic receptor muscarinic 1 (CHRM1) small molecule agonists, cell-based qHTS assay (AID 1963589). Also: nearly all actives have a fitted effect of over 35% in size. An outline of the steps: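 qHTS, 15-point titration, 3 independent runs: compounds pin-transferred onto dye-loaded CHRM1-CHO cells (human M1), calcium fluorescence followed every second to detect agonism.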
The nature of assay [16]: cAMP Responsive Elements (CRE) small molecule agonists, cell-based qHTS assay (AID 1963590). In outline: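 Quantitative HTS for CRE agonists: HEK 293T CRE-bla cells, overnight plating, 3 h compound incubation at 37 C/5% CO2, then 2 h room-temperature LiveBLAzer B/G FRET substrate loading.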
Assay [17] is described as follows: cAMP Responsive Elements (CRE) small molecule antagonists, cell-based qHTS assay (AID 1963591; active = well fitted inhibition curve with a large enough effect in the signal ratio in the repeat runs, not every such curve was filed as active; the % refers to the signal ratio). An outline of the steps:
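Fluorescence intensity from cleaved LiveBLAzer B/G substrate (2 h, room temperature) quantified CRE-bla activity in HEK 293T cells exposed 3 h to compound with 0.25 uM final NKH477.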

The target in assay [18] is Beta-2 adrenergic receptor (Homo sapiens) (UniProt P07550). As to the kind of experiment: Adrenergic beta2 receptor (ADRB2) small molecule antagonists, cell-based qHTS assay (AID 1963592). Also: nearly all actives have a fitted effect of over 50% in size. Also: potency is read from the fitted curve at half-maximal effect. As to activity change, negative = inhibition: series mostly up to about 92 µM. An outline of the steps: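 Assay format: CHO-ADRB2 cells, 18-20hr seeding at 37C/5% CO2, then compound plus 1nM isoproterenol agonist mix for 0.5hr RT. Homogeneous time-resolved fluorescence cAMP detection after 1hr, expressed as 665/615 nm ratio.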
Sequence of Beta-2 adrenergic receptor (Homo sapiens) (P07550 whole entry, looked up): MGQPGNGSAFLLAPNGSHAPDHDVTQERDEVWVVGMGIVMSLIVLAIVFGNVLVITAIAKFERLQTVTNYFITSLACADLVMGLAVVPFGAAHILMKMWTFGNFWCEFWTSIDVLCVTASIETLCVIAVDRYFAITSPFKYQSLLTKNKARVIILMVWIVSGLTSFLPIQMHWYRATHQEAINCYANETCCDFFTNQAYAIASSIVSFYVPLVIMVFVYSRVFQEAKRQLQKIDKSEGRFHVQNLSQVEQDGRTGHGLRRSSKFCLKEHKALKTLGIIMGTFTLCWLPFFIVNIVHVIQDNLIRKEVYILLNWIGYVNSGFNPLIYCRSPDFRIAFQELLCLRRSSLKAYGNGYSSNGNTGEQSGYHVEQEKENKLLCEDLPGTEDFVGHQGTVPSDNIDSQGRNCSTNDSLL

In assay [19] the target is D(2) dopamine receptor (Homo sapiens) (UniProt P14416). As to the kind of experiment: Dopamine D2 receptor (DRD2) small molecule agonists, cell-based qHTS assay (AID 1963594). Also: nearly all actives have a fitted effect of over 35% in size. In outline: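 cAMP accumulation in DRD2-HEK293 cells measured by HTRF after 1 h detection; compounds added 10 min before NKH477 (200nM […]) forskolin-analogue stimulation, 30 min at room temperature, with Ro20-1724 present at 0.1 mM final.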
Sequence of D(2) dopamine receptor (Homo sapiens) (P14416 whole entry, looked up): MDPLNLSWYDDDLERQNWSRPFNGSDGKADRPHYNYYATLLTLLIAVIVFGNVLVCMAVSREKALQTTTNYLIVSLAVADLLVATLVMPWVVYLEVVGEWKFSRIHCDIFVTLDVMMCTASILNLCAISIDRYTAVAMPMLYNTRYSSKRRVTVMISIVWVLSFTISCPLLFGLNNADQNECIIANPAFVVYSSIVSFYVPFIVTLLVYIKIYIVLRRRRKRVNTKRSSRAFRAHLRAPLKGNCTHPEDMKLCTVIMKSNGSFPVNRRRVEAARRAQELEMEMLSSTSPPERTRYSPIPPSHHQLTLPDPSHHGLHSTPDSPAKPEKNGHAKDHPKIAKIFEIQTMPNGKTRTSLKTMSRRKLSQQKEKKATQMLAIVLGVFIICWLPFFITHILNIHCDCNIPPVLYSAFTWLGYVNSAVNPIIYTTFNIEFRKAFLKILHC

Assay [20] has the same target. As to the kind of experiment: Dopamine D2 receptor (DRD2) small molecule antagonists, cell-based qHTS assay (AID 1963595; active = well fitted inhibition curve with a large enough effect in the signal ratio in the repeat runs, with a control signal flat; the % refers to the signal ratio). In outline:
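Antagonism was scored as restored cAMP in HEK293-DRD2 cells. These cells were stimulated with 200 nM NKH477 and 12 nM quinpirole for 30 min at room temperature, in the presence of 0.1 mM Ro20-1724.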
% is scaled to controls: 0 for no effect and ±100 for the full control effect.

Sequence of KiSS-1 receptor (Homo sapiens) (Q969F8 whole entry, looked up): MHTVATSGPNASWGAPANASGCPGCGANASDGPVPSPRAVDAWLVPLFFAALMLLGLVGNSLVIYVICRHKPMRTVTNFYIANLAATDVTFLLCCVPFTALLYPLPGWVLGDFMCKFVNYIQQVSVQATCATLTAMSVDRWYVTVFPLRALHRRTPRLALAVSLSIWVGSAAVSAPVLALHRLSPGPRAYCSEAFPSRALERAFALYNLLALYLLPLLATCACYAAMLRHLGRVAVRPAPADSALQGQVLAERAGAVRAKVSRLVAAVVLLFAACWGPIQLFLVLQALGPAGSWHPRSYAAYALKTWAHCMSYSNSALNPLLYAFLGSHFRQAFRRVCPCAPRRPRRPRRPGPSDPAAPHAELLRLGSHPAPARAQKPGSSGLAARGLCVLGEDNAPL
Sequence of Gonadotropin-releasing hormone receptor (Homo sapiens) (P30968 whole entry, looked up): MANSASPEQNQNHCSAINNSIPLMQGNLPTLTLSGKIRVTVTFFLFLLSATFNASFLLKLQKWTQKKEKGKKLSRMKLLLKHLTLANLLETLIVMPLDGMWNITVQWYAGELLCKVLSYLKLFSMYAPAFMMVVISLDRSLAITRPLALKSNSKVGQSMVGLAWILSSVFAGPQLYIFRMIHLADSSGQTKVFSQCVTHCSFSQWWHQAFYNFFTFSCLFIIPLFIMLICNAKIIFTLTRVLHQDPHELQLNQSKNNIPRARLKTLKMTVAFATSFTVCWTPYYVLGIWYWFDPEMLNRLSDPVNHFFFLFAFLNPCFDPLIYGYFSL
Sequence of 5-hydroxytryptamine receptor 2A (Homo sapiens) (P28223 whole entry, looked up): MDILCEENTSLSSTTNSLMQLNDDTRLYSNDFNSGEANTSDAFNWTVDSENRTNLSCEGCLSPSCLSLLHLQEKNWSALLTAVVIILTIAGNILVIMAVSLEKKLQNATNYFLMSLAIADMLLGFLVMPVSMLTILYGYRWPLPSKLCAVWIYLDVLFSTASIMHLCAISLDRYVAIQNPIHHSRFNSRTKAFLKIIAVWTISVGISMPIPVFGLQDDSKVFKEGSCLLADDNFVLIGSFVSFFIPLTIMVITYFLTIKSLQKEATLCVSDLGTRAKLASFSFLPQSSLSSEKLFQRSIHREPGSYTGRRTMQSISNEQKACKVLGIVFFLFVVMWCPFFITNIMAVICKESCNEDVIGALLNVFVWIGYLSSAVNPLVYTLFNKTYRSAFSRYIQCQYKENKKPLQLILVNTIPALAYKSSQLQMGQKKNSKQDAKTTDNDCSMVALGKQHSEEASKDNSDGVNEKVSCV

Regarding `CCCCCc1cccc(=O)o1`, the Potency entry in assay [1], in assay [2], in assay [3], in assay [4], in assay [5] and in assay [6] was “inactive” each time. For the same compound, the Potency result in assay [7], in assay [8], in assay [9], in assay [10], in assay [11] and in assay [12] was “inactive” throughout. Also, the Potency entry in [13], in [14], in [15], in assay [16], in assay [17] and in assay [18] was “inactive” in each case. Further, the Potency result in assay [19] and in assay [20] was “inactive” each time.

For `CC(C)(C)NCC(O)COc1ccccc1OCC1CCCO1` (stereo not given), the Potency entry in assay [1], in assay [2], in assay [3], in assay [4], in [5] and in [6] was “inactive” in each case. For the same compound, the Potency entry in assay [7], in assay [8], in assay [9], in assay [10], in assay [11] and in assay [12] was “inactive” each time. The Potency entry in [13], in [14], in [15], in assay [16], in [17] and in assay [19] was “inactive” each time. In addition, the Potency entry in [20] is “inactive”. The Potency in assay [18] was 26.6 nM (active).

As for `COc1nc(C)nc(NC(=O)NS(=O)(=O)c2ccccc2OCCCl)n1`, the Potency result in assay [1], in assay [2], in [3], in [4], in assay [5] and in assay [6] was “inactive” in each case. Also, the Potency result in assay [7], in assay [8], in assay [9], in assay [10], in [11] and in assay [12] was “inactive” each time. For the same compound, the Potency entry in assay [13], in assay [14], in assay [15], in [16], in assay [17] and in [18] was “inactive” throughout. Moreover, the Potency entry in assay [19] and in [20] was “inactive” in each case.

Consider `CC(C)CCOC(=O)c1ccccc1`, for which the Potency entry in assay [1], in assay [2], in [3], in assay [4], in assay [5] and in assay [6] was “inactive” each time. Besides, the Potency result in assay [7], in assay [8], in [9], in assay [10], in [11] and in [12] was “inactive” each time. The Potency entry in assay [13], in assay [14], in assay [15], in assay [16], in assay [17] and in assay [18] was “inactive” in each case. For the same compound, the Potency result in assay [19] and in assay [20] was “inactive” each time.

Consider `Cc1cc(C)c(N=Nc2c(O)c(S(=O)(=O)O)cc3cc(S(=O)(=O)O)ccc23)cc1C`, for which the activity change, negative = cytotoxicity in [1] was -4.24% [at 8.39 µM]; in assay [8], 0.236% [at 5.99 µM]; in assay [9] it was -1.53% [at 5.99 µM]; in [10] it was -0.59% [at 5.99 µM]. In [2], the activity, positive = activation is -2.39% [at 8.39 µM]. The activity change in assay [3] is 0.758% [at 5.22 µM, stronger effect = higher value]. In addition, the activation in [4] is 0.221% [at 6.97 µM]; in assay [5], -0.909% [at 5.23 µM]; in assay [6], -0.355% [at 5.99 µM]; in [7], 0.887% [at 5.99 µM]; in assay [11] it was 0.0696% [at 5.99 µM]; in assay [13], -1.44% [at 7.02 µM]. For the same compound, the activation is -0.143% [at 6.97 µM] in assay [15], -0.168% [at 8.39 µM] in assay [16] and 4.98% [at 8.39 µM] in assay [19]. Further, the values for the activity, negative = inhibition in assay [12] and in assay [14] were -22.1% [at 5.62 µM] and 26.6% [at 5.58 µM], respectively. For the same compound, the activity change, negative = inhibition is -0.183% [at 8.39 µM] in [17], -5.6% [at 8.39 µM] in assay [18] and 0.169% [at 8.38 µM] in [20].

On to `c1c[nH]cn1`, for which the Potency entry in assay [1], in assay [2], in assay [3], in assay [4], in [5] and in [6] was “inactive” each time. In addition, the Potency entry in [7], in assay [8], in assay [9], in assay [10], in assay [11] and in assay [12] was “inactive” in each case. Also, the Potency entry in assay [13], in [14], in assay [15], in assay [16], in [17] and in assay [18] was “inactive” in each case. The Potency result in [19] and in assay [20] was “inactive” in each case.

Turning to `CC(C)(C)c1ccc(CCC=O)cc1`, the Potency result in assay [1], in assay [2], in [3], in assay [4], in [5] and in assay [6] was “inactive” throughout. Also, the Potency result in assay [7], in assay [8], in assay [9], in assay [10], in assay [11] and in [12] was “inactive” in each case. Further, the Potency entry in assay [13], in [14], in [15], in assay [16], in [17] and in assay [18] was “inactive” throughout. The Potency entry in assay [19] and in assay [20] was “inactive” in each case.
